Results as given in PubChem BioAssay (NCI).
This is part of a sample that, as a whole, favours compounds with a hit. Of some 83,000 tested, about 20% had one in any assay.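 Cell lines were cultured in 96-well plates, exposed to a single compound concentration, and assessed for percent growth 48 hours later.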 Calls of active or inactive are those of the source. The calls were made as follows: active = growth percent below 10; inactive = the rest.

What follows are compounds tested on HL-60(TB) leukemia (assay: NCI-60 one-dose screen, 48 h (100 = growth as untreated, 0 = no growth, -100 = all killed)). Conditions: 10 µM unless noted.
For `Nc1ncnc(N)c1NC(=O)c1ccc(OCc2ccccc2)cc1`, the growth was 108% (inactive).
For `COC1=CC(=O)OC(c2ccc(OC)cc2)C1` (stereo unspecified), the growth was 78.3% (inactive).
For `c1csc(-c2ccc(CNc3c4ccccc4nc4ccccc34)cc2)c1`, the growth was -56.7% (active).
`O=C1Nc2ccc(Cl)cc2/C1=C/c1ccc[nH]1` was tested, and the growth was 102% (inactive).
For `O=c1oc2c(cc1-c1ccccc1)c(=O)[nH]c1ccccc12`, the growth was 98.1% (inactive).
`CCOC(=O)c1c(C=O)nc2ccccc2c1/C=C/c1ccc(Cl)cc1` was tested, and the growth was 69.7% (inactive).
In the case of `COc1ccc(S(=O)(=O)NCCCNc2cc(-c3c(-c4cccc(OC)c4)nc4sccn34)ccn2)cc1`, the growth was 32.7% (inactive).
With `Cc1nc(O)cc(=O)[nH]1` the growth was 97% (inactive).
For `CCCCCCCCCCCCCCCc1ccc(C(=O)C[n+]2ccccc2)cc1`, the growth was -69.3% (active).
In the case of `CCCCCCCN(CCCCCCC)C(=N)c1ccnc2ccccc12`, the growth was -64.4% (active).
In the case of `c1cc(C2=N[C@@H]3c4ccccc4C[C@@H]3O2)nc(C2=N[C@@H]3c4ccccc4C[C@@H]3O2)c1`, the growth was 105% (inactive).
`Cc1cc(Nc2cc(N3CCN(C)CC3)nc(/C=C/c3ccccc3)n2)n[nH]1` was tested, and the growth was -29.7% (active).
In the case of `CC(=O)OC(C)COc1ccc(-c2ccccc2)cc1` (stereo unspecified), the growth was 104% (inactive).
In the case of `COc1cc(C(=O)N2CCN(C(=O)c3cc(OC)c(OCc4ccccc4)cc3N)CC2)c(N)cc1OCc1ccccc1`, the growth was 112% (inactive).
`CCOC(=O)/C(C#N)=C1/C(=O)Nc2ccccc21` was tested, and the growth was 149% (inactive).
In the case of `COc1ccc(/C(Cl)=N/N=C(\Cl)c2cc(OC)c(OC)c(OC)c2)cc1OC(C)=O`, the growth was 81.2% (inactive).
